The values that follow come from PubChem BioAssay (EPA / NIEHS).

Inconclusive results are not listed. Active and inactive are the calls of the source. Rule for the calls: active = hit-call score of the fitted dose curve at least 0.9, where 1 is the maximum; inconclusive = response in the unintended direction; inactive = score below 0.9.

human Adenosine A2a Receptor (AdoRA2a), ADORA2A (gene 135), sequence (P29274 whole entry, looked up): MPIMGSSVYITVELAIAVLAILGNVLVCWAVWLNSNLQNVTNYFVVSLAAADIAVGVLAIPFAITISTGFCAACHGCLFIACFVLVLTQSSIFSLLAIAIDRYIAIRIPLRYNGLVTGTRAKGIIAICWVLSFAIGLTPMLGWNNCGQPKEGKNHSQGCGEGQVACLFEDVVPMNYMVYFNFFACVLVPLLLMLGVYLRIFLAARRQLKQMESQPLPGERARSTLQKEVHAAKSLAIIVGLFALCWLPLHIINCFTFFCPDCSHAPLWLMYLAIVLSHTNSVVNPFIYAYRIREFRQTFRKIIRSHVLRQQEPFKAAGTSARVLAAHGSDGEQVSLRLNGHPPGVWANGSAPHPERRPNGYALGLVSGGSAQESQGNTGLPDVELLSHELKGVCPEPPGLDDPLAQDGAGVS

The subject of one test is guinea pig Muscarinic, Peripheral (Mperiperal) Receptor, Non-selective Binding, gene 100379235. Nature of the test: NVS_GPCR_gMPeripheral_NonSelective: NovaScreen (NVS) G Protein-Coupled Receptor Assay for guinea pig Muscarinic, Peripheral (Mperiperal) Receptor, Non-selective Binding (AID 2283250). How it is done: NVS_GPCR_gMPeripheral_NonSelective is a biochemical, single-readout assay that uses extracted gene-proteins from Guinea pig bladder membranes in a tissue-based cell-free assay. Measurements were taken 1 hour after chemical dosing in a 48-well plate.NVS_GPCR_gMPeripheral_NonSelective is one of one assay component(s) measured or calculated from the NVS_GPCR_gMPeripheral_NonSelective assay. It is designed to make measurements of radioligand binding, a form of binding reporter, as detected with scintillation counting signals by Filter-based radiodetection technology.Data from the assay component NVS_GPCR_gMPeripheral_NonSelective was analyzed into 1 assay endpoint. This assay endpoint, NVS_GPCR_gMPeripheral_NonSelective, was analyzed in the positive analysis fitting direction relative to DMSO as the negative control and baseline of activity. Using a type of binding reporter, loss-of-signal activity can be used to understand changes in the binding as they relate to the gene Chrm3. Furthermore, this assay endpoint can be referred to as a primary readout, because the performed assay has only produced 1 assay endpoint. To generalize the intended target to other relatable targets, this assay endpoint is annotated to the gpcr intended target family, where the subfamily is rhodopsin-like receptor.
(§1) Binding assays used specific radioligands (tritiated, iodinated) with non-radioactive competitive displacement ligands in agonist or antagonist protocols (as indicated) and various reference compounds and inhibitors to titrate specific binding to receptors and transporters. Most enzyme assays (CYPs, kinases, phosphatases, proteases, HDACs) used recombinant protein and specific substrates (fluorescence mostly, some colorimetric and radioactive) and inhibitors, followed by a biochemical separation of substrate and product. All assays for the biochemical HTS were initially run in duplicate at a single concentration (10 uM for CYP450 assays and 25 uM for all others). Assay-chemical combinations meeting a pre-defined threshold (e.g., 30% inhibition and other criteria defined below) were then run in singleton concentration-response format with maximum concentration of 20 uM for CYPs and 50 uM for all others. Each assay was run with positive and negative controls, and concurrent controls on every plate. The follow-up (secondary) screen tested active chemical-pairs in concentration series, as well as a few additional assays not tested in the primary screen, some selected negative inactives, and several cases re-run in the concentration series for confirmatory purposes.
`Cc1ccn2nc(S(=O)(=O)Nc3c(F)cccc3F)nc2n1`: the compound was classed as inactive.

As to `CCOC(=O)COc1cc(-c2nn(C)c(OC(F)F)c2Cl)c(F)cc1Cl`, the compound was classed as inactive.

Turning to `N#CSCSC#N`, the AC50 was 7.4 µM (active).

For a further test, the target named is human Serotonin, 5-Hydroxytryptamine Receptor 5A (5HT5A), HTR5A (gene 3361) (UniProt P47898). Nature of the test: NVS_GPCR_h5HT5A: NovaScreen (NVS) G Protein-Coupled Receptor Assay for human Serotonin, 5-Hydroxytryptamine Receptor 5A (5HT5A) (AID 2283251). In a few lines: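 Cell-free radioligand displacement binding on HEK293-derived membrane protein, 1 h incubation, filter-based scintillation counting. Primary screen in duplicate at 25 uM, actives followed in concentration series; loss of signal fitted versus DMSO.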
human Serotonin, 5-Hydroxytryptamine Receptor 5A (5HT5A), HTR5A (gene 3361), sequence (P47898 whole entry, looked up): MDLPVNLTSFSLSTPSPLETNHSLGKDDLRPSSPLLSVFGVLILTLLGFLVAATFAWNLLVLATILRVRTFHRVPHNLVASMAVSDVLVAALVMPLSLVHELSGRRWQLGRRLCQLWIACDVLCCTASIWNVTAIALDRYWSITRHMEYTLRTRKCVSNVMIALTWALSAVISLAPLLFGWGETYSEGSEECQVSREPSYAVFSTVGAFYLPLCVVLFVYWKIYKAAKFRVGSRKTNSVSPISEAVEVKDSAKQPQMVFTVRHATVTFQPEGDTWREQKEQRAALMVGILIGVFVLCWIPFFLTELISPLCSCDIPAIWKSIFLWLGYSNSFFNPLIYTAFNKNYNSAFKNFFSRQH
As for `CNC(=O)Oc1cccc2c1OC(C)(C)O2`, the outcome was inactive.

On to `O=C(O)c1cc(Oc2ccc(C(F)(F)F)cc2Cl)ccc1[N+](=O)[O-]`, for which the compound was called inactive.

As for `CC(Oc1cccc(Cl)c1)C(=O)O` (stereo not given), the call was inactive.

With `C=C(C)[C@H]1Cc2c(ccc3c2O[C@@H]2COc4cc(OC)c(OC)cc4[C@@H]2C3=O)O1`, the result was inactive.

`CCOP(=S)(OCC)Oc1ccc2c(C)c(Cl)c(=O)oc2c1`: the compound was classed as inactive.

In the case of `CC(COc1ccc(Oc2ccccc2)cc1)Oc1ccccn1` (stereo not given), the compound was called inactive.

Regarding `CC(C)[C@H](C(=O)O[C@H](C#N)c1cccc(Oc2ccccc2)c1)c1ccc(Cl)cc1`, the AC50 is 6.96 µM (active).

The next test deals with guinea pig Opioid, Kappa 1 Receptor (OpiateK), OPRK1 (gene 100135587) (UniProt P41144). Nature of the test: NVS_GPCR_gOpiateK: NovaScreen (NVS) G Protein-Coupled Receptor Assay for guinea pig Opioid, Kappa 1 Receptor (OpiateK) (AID 2283252).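 Note: active means reduced radioligand binding relative to DMSO.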 In a few lines: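 Signal is scintillation counts of filter-trapped radioligand bound to guinea pig cerebellar membrane receptor, measured 2 hours post-dosing. Activity is loss of binding versus DMSO, first at 25 uM in duplicate, then as concentration series for actives.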
guinea pig Opioid, Kappa 1 Receptor (OpiateK), OPRK1 (gene 100135587), sequence (P41144 whole entry, looked up): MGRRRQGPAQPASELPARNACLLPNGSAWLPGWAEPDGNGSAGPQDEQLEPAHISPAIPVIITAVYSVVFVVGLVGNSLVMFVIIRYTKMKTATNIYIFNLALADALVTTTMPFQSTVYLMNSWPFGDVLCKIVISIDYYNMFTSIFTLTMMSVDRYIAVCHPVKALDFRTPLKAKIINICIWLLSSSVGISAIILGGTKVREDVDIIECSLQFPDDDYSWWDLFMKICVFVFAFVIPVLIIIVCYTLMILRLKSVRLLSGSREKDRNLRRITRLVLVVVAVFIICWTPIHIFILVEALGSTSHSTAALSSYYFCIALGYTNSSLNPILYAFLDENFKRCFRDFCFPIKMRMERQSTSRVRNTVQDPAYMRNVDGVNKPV
On to `CCCOCC(=Nc1ccc(Cl)cc1C(F)(F)F)n1ccnc1`, for which the call was inactive.

In the case of `COc1ccc(C(=CC(=O)N2CCOCC2)c2ccc(Cl)cc2)cc1OC`, the compound was classed as inactive.

As for `N#CSCSC#N`, the AC50 is 38.7 µM (active).

For the compound `CCOP(=O)(NC(C)C)Oc1ccc(SC)c(C)c1` (stereo not given), the AC50 was 16.3 µM (active).

In the next test the target is human Adenosine A1 Receptor (AdoRA1), ADORA1 (gene 134) (UniProt P30542). Nature of the test: NVS_GPCR_hAdoRA1: NovaScreen (NVS) G Protein-Coupled Receptor Assay for human Adenosine A1 Receptor (AdoRA1) (AID 2283254). In short, it runs like this: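 Membranes from human cortical tissue were incubated with radioligand and test chemical for 1 hour, then filtered and counted. Activity was taken as signal loss relative to DMSO, screened at 25 uM in duplicate before concentration-response follow-up.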
human Adenosine A1 Receptor (AdoRA1), ADORA1 (gene 134), sequence (P30542 whole entry, looked up): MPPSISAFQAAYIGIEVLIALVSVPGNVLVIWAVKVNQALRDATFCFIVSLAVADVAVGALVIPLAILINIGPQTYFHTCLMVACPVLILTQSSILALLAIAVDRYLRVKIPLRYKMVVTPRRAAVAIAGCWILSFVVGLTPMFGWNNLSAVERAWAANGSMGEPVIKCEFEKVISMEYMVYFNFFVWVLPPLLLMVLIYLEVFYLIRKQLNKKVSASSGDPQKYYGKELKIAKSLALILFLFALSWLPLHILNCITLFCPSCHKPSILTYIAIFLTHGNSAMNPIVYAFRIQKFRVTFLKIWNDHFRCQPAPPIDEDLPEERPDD
As for `C#CCC1=C(C)C(OC(=O)C2C(C=C(C)C)C2(C)C)CC1=O` (stereo not given), the call was inactive.

With `COc1ccc(C(=CC(=O)N2CCOCC2)c2ccc(Cl)cc2)cc1OC`, the AC50 is 14.2 µM (active).

`CCNc1nc(Cl)nc(NC(C)(C)C#N)n1`: the AC50 is 4.08 µM (active).

The target of the next test is human Adenosine A2a Receptor (AdoRA2a), ADORA2A (gene 135) (UniProt P29274). Nature of the test: NVS_GPCR_hAdoRA2a: NovaScreen (NVS) G Protein-Coupled Receptor Assay for human Adenosine A2a Receptor (AdoRA2a) (AID 2283256). How it is done:
NVS_GPCR_hAdoRA2a is a biochemical, single-readout assay that uses extracted gene-proteins from HEK293 in a cell-free assay. Measurements were taken 1.5 hours after chemical dosing in a 96-well plate.NVS_GPCR_hAdoRA2a is one of one assay component(s) measured or calculated from the NVS_GPCR_hAdoRA2a assay. It is designed to make measurements of radioligand binding, a form of binding reporter, as detected with scintillation counting signals by Filter-based radiodetection technology.Data from the assay component NVS_GPCR_hAdoRA2a was analyzed into 1 assay endpoint. This assay endpoint, NVS_GPCR_hAdoRA2a, was analyzed in the positive analysis fitting direction relative to DMSO as the negative control and baseline of activity. Using a type of binding reporter, loss-of-signal activity can be used to understand changes in the binding as they relate to the gene ADORA2A. Furthermore, this assay endpoint can be referred to as a primary readout, because the performed assay has only produced 1 assay endpoint. To generalize the intended target to other relatable targets, this assay endpoint is annotated to the gpcr intended target family, where the subfamily is rhodopsin-like receptor.
as §1, with “Assay-chemical combinations meeting a pre-defined threshold (e.g., 30% inhibition and other criteria defined below) were then run in singleton concentration-response format with maximum concentration of 20 uM for CYPs and 50 uM for all others.” left out
For `O=C(O)c1cc(Oc2ccc(C(F)(F)F)cc2Cl)ccc1[N+](=O)[O-]`, the AC50 was 7.71 µM (active).

Take `O=[N+]([O-])c1cc(C(F)(F)F)c(Cl)c([N+](=O)[O-])c1Nc1ncc(C(F)(F)F)cc1Cl`: the AC50 is 6.87 µM (active).

Take `CCNc1nc(Cl)nc(NC(C)(C)C#N)n1`: the AC50 was 5.75 µM (active).
